Assay outcomes (PubChem BioAssay)
EWS-Fli inh = EWS/Fli-driven NR0B1 reporter inhibitors, primary screen, A673 cells, NR0B1 luciferase, luminescence, MLPCN library; viability-normalised; inhibition, % at 12.6 µM; hit rate 0.67% among 350,000;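 active = mean inhibition of at least 50% after viability correction, with every replicate also passing that limit; inconclusive = mean reaches 50% but only one of two replicates passes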;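 also: firefly luciferase signal divided by Alamar Blue viability fluorescence both relative to DMSO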
PAX8 reporter = inhibitors of PAX8-driven TPO luciferase reporter, primary screen, RMG-I cells, single concentration. AID 652154, 2013. inhibition, % at 12.6 µM. SteadyGlo, 24 h. hit rate 1.2% among 360,000;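 active = mean replicate inhibition at least 60% with every replicate also reaching 60%; inconclusive = only one of the two criteria is met; inactive = mean below 60% and not all replicates reaching 60%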;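 also: luciferase light reporting Pax8 driven TPO promoter activity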
INS-1E GSIS act = GLuc luminescence reporter in INS-1E cells, primary screen for activators of glucose-dependent secretion of insulin; INS-1E GLuc reporter insulin secretion, 2-3 h; activation, % at 16.6 µM; hit rate 0.61% among 370,000;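 active = lowest replicate activation of at least 40%, so every replicate reaches that level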
Statin myotox sup = suppressors of statin myotoxicity in C2C12 myotubes, primary screen, cell-based, single point, plate reader | hit rate 0.78% among 330,000 | rescue of ATP level, % at 7.49 µM | C2C12 myotubes + simvastatin, ATP luminescence, 48 h; scaled: DMSO 0, geranylgeraniol control 100 | AID 602340, 2012;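 active = mean ATP rescue above about 67%, or every replicate alone reaching that limit, limit read from the data, passing the limit was not always enough; inconclusive = no clear call, values can overlap the other calls; inactive = mean under the limit and some replicate under it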;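 also: myotubes were challenged with 10 µM simvastatin during compound exposure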
miR-122 sensor = miR-122 Renilla sensor signal increase in Huh7, primary screen, miR-122 inhibitor project, cell-based, single point, plate reader; Huh7 miR-122 Renilla luciferase sensor, 48 h; neutral wells = 0, positive control = 100; activation (reporter increase), % at 12.5 µM; hit rate 0.3% among 340,000;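 active = mean replicate activation score at least 90 and every replicate individually at or above 90; inconclusive = only one of the two criteria met; inactive = neither criterion met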;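 also: higher luciferase means less miR-122 activity so hits act as miR-122 inhibitors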
Env fusion inh = inhibitors of HIV-1 Env-driven cell-cell fusion, primary screen, HeLa-JRFL effector, CEM21 target cells, luciferase; inhibition, % at 12.3 µM; hit rate 1.1% among 360,000; AID 651610, 2012;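 active = mean replicate inhibition score of at least 50 and every replicate individually at or above 50; inconclusive = only one of the two criteria met; inactive = mean below 50 and not all replicates reaching 50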
Numbers stand for hits; [ ] = remark or other dose. In the library only some 3.1% were active in any assay of this set; here they are far more common.

For COC(=O)c1ccccc1COn1c(=O)c(C)[n+]([O-])c2ccccc21 the results were Statin myotox sup 104.8 and miR-122 sensor inactive.
Screening COc1cccc(S(=O)(=O)N2CC3(CN(C(=O)Nc4cccc(F)c4)[C@H](CO)c4[nH]c5cc(OC)ccc5c43)C2)c1 returned EWS-Fli inh inactive, INS-1E GSIS act inactive and Env fusion inh 80[16.7 µM].
For C[C@H]1CCCCO[C@H](CN(C)C(=O)Nc2cccc3ccccc23)[C@@H](C)CN([C@@H](C)CO)C(=O)c2cc(NS(=O)(=O)c3ccc(Cl)cc3)ccc2O1 the results were EWS-Fli inh inactive, PAX8 reporter 81.6, INS-1E GSIS act inactive, Statin myotox sup inactive, miR-122 sensor inactive and Env fusion inh inactive.
For O=C(Cn1c(=O)n(Cc2ccc(F)cc2)c(=O)c2ccccc21)NCC1CCCO1 (stereo not drawn) the results were EWS-Fli inh inactive, PAX8 reporter inactive, INS-1E GSIS act inactive, Statin myotox sup inactive, miR-122 sensor inactive and Env fusion inh inactive.
Screening C[C@@H]1CCCCO[C@@H](CN(C)C(=O)Cc2ccccc2)[C@H](C)CN([C@@H](C)CO)C(=O)c2cc(NC(=O)Nc3ccc(C(F)(F)F)cc3)ccc2O1 returned EWS-Fli inh inactive, PAX8 reporter 71, INS-1E GSIS act inactive, Statin myotox sup inactive, miR-122 sensor inactive and Env fusion inh inactive.
Screening C[C@@H]1CCCCO[C@H](CN(C)Cc2ccc(C(F)(F)F)cc2)[C@H](C)CN([C@@H](C)CO)C(=O)c2cc(NS(=O)(=O)c3ccccc3)ccc2O1 returned EWS-Fli inh inactive, PAX8 reporter inactive, INS-1E GSIS act inactive, miR-122 sensor inactive and Env fusion inh inactive.
Cc1ccc(S(=O)(=O)N(C)C[C@H]2Oc3ccc(NC(=O)Nc4ccc(C(F)(F)F)cc4)cc3CC(=O)N([C@H](C)CO)C[C@H]2C)cc1 was read as EWS-Fli inh inactive, PAX8 reporter 62.7, INS-1E GSIS act inactive, Statin myotox sup inactive, miR-122 sensor inactive and Env fusion inh inactive.
Screening NS(=O)(=O)c1ccc(NC(=S)N2CCN(Cc3ccc(Cl)c(Cl)c3)CC2)cc1 returned EWS-Fli inh inactive, PAX8 reporter inactive, INS-1E GSIS act inactive, miR-122 sensor inactive and Env fusion inh inactive.
For c1ccc(-c2cn3c4c(sc3n2)CCCC4)cc1 the results were EWS-Fli inh 54, PAX8 reporter inactive, INS-1E GSIS act inactive, Statin myotox sup inactive, miR-122 sensor inactive and Env fusion inh inactive.
Screening C=CCOc1ccc(/C=C/C(=O)OCC(=O)NC2CCCCCCC2)cc1 returned EWS-Fli inh inactive, PAX8 reporter inactive, INS-1E GSIS act inactive, Statin myotox sup inactive, miR-122 sensor inactive and Env fusion inh 60.
Screening CCOC(=O)c1c(CN(C)C)n(C)c2ccc(OC(C)=O)cc12 returned Statin myotox sup inactive.
`O=C(C[C@H]1C=C[C@@H](NC(=O)Nc2ccc3c(c2)OCO3)[C@H](CO)O1)NCc1ccccc1` gave EWS-Fli inh inactive, PAX8 reporter inactive, INS-1E GSIS act inactive, Statin myotox sup inactive and Env fusion inh inactive.
Screening CC=Cc1ccc2n(c1=O)C[C@H]1[C@H](CO)[C@@H](C(=O)OC)N(CCc3ccccc3)[C@@H]21 (mixture of isomers) returned EWS-Fli inh inactive, PAX8 reporter inactive, INS-1E GSIS act inactive, Statin myotox sup inactive and Env fusion inh 59.9[16.7 µM].
Screening O=C(CNC(=O)c1ccncc1)N/N=C/c1ccc(Br)cc1 returned EWS-Fli inh inactive, PAX8 reporter inactive, Statin myotox sup inactive and Env fusion inh inactive.
`COC(=O)C1=C(C)N(Cc2ccc(Cl)cc2)C(=S)NC1c1ccc(OC)cc1` (stereo not drawn) gave EWS-Fli inh inactive, PAX8 reporter inactive, INS-1E GSIS act inactive and Env fusion inh 84.
Screening O=C(Nc1ccc(-c2nc3ccccc3o2)cc1)c1ccc2c(c1)OCO2 returned EWS-Fli inh inactive, INS-1E GSIS act inactive, Statin myotox sup inactive and miR-122 sensor inactive.
For COc1ccc(NC(=O)Nc2ccc3c(c2)CC(=O)N([C@@H](C)CO)C[C@@H](C)[C@@H](CN(C)C(=O)Nc2ccc(C(F)(F)F)cc2)O3)cc1 the results were EWS-Fli inh inactive, PAX8 reporter inactive, INS-1E GSIS act inactive, Statin myotox sup inactive, miR-122 sensor inactive and Env fusion inh inactive.
C[C@@H]1CN([C@@H](C)CO)C(=O)Cc2cc(NC(=O)Cn3cnnn3)ccc2O[C@@H]1CN(C)S(=O)(=O)c1ccc(F)cc1 was read as EWS-Fli inh inactive, PAX8 reporter inactive, INS-1E GSIS act inactive, Statin myotox sup inactive, miR-122 sensor inactive and Env fusion inh inactive.
For Cc1cc(C)cc(N(C(=O)C(F)(F)F)C(C(=O)NC2CCCCC2)c2cccs2)c1 (stereo not drawn) the results were INS-1E GSIS act 47.1, Statin myotox sup inactive, miR-122 sensor inactive and Env fusion inh inactive.
For Cc1cc(C)c(OCC(=O)OCC(=O)N(C)C2CCS(=O)(=O)C2)c(C)c1 (stereo not drawn) the results were EWS-Fli inh inactive, PAX8 reporter inactive, INS-1E GSIS act 41.2, Statin myotox sup inactive, miR-122 sensor inactive and Env fusion inh inactive.
C[C@H](CO)N1C[C@H](C)[C@H](CN(C)C(=O)C2CC2)OCc2ccccc2-c2c(n(C)c3ccccc23)C1=O was read as EWS-Fli inh inactive, PAX8 reporter inactive, INS-1E GSIS act inactive, Statin myotox sup inactive and Env fusion inh 60[16.7 µM].
Screening O=C(NC1CCCCC1)C(c1ccc(F)cc1)N(Cc1ccco1)C(=O)CN1C(=O)c2ccccc2S1(=O)=O (stereo not drawn) returned EWS-Fli inh inactive and PAX8 reporter 102.3.
Screening C[C@@H]1CN([C@H](C)CO)C(=O)c2cc(NC(=O)CCC(F)(F)F)ccc2O[C@@H](C)CCCCO[C@H]1CN(C)Cc1ccc(C(F)(F)F)cc1 returned EWS-Fli inh inactive, PAX8 reporter inactive, INS-1E GSIS act inactive, Statin myotox sup inactive, miR-122 sensor inactive and Env fusion inh inactive.
CCC(=O)N(C)C[C@@H]1Oc2cc(-c3ccccc3C)ccc2S(=O)(=O)N([C@@H](C)CO)C[C@H]1C was read as EWS-Fli inh inactive, INS-1E GSIS act inactive, Statin myotox sup inactive, miR-122 sensor inactive and Env fusion inh inactive.
Screening CNC(=O)C[C@H]1CC[C@@H]2[C@H](COC[C@@H](O)CN2C(=O)Nc2ccc3c(c2)OCO3)O1 returned INS-1E GSIS act inactive, Statin myotox sup inactive and miR-122 sensor inactive.
Oc1c(C(c2ccccn2)N2CCC(Cc3ccccc3)CC2)cc(Cl)c2cccnc12 (stereo not drawn) was read as EWS-Fli inh inactive, PAX8 reporter 83, INS-1E GSIS act inactive and Env fusion inh inactive.
Screening Cc1ccc(CNCC2CCCO2)o1 (stereo not drawn) returned PAX8 reporter inactive, miR-122 sensor inactive and Env fusion inh inactive.
Cc1cc(NC(=O)COC(=O)C2CCN(S(=O)(=O)c3c(Cl)cccc3Cl)CC2)no1 was read as Statin myotox sup 108.7 and miR-122 sensor inactive.
